Measured values: ChEMBL document CHEMBL3988442, “University of Dundee, Small-Polar-MMV Screening Library” (2021)

Columns and labels:
[1] = target: T1, Aspartate--tRNA(Asp/Asn) ligase (Mycobacterium tuberculosis (strain ATCC 25618 / H37Rv)) (UniProt P9WFW3); assay: Assay for Asp RNA synthetase-1 from Mycobacterium tuberculosis; assay type: functional; parameters: scale not given: direction of the effect not stated beside the values; conditions: 30 µM; further: in the data most compounds retested in dose-response had high values
T1 sequence (whole entry): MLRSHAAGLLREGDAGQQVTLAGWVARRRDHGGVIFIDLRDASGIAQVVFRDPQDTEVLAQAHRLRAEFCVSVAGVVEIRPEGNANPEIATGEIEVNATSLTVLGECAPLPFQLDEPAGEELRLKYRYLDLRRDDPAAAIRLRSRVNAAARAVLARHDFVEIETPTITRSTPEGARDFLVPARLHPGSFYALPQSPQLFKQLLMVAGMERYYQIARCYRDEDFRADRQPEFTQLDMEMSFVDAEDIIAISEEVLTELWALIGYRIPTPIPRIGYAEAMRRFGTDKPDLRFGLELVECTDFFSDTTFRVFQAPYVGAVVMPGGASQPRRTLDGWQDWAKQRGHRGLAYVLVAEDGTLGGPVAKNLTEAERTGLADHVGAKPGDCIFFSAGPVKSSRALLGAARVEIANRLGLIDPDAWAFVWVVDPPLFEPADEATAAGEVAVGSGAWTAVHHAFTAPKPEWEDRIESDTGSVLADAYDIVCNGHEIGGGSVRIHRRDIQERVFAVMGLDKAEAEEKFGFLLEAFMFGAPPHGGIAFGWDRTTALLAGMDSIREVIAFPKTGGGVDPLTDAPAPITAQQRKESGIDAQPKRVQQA

[2] = target: Shiga toxin 2 (Escherichia coli O157:H7) (UniProt P09385+P09386); assay: E. coli 0.157:H7 Shiga Toxin SOP - stx2 screening assay; assay type: functional; parameters: scale not given: direction of the effect not stated beside the values; conditions: 30 µM

**Q.** What does the source list for `CC(=O)N1CCCCC1c1cc(C(=O)N2CCOCC2)[nH]n1` (configuration not stated)?
**A.** Percent Effect [1]: -0.551%; Percent Effect [2]: 15.2%

**Q.** With `O=C(c1ccoc1)N1CCC2(CC1)C(=O)Nc1ccccc12` as the compound, how does the Percent Effect [1] read?
**A.** -1.51%

**Q.** And the Percent Effect [2]?
**A.** -2.64%

**Q.** What does the source list for `COC(C(=O)N1CCCN(Cc2cscn2)CC1)c1ccccc1` (configuration not stated)?
**A.** Percent Effect [1]: 0.144%; Percent Effect [2]: 3.66%

**Q.** For `Fc1ccc2c(c1)C(NCc1nnc3n1CCCCC3)CCCO2` (configuration not stated), which Percent Effect [1] is on record?
**A.** -3.62%

**Q.** And the Percent Effect [2]?
**A.** -12.2%

**Q.** `CC(C)NC(=O)C(c1ccccc1)N1CCn2c(nnc2C2CC2)C1` (configuration not stated) was tested. Which Percent Effect [1] did it give?
**A.** -1.48%

**Q.** What about the Percent Effect [2] of the same compound?
**A.** 13%

**Q.** Which results are given for `COCCN1C[C@H]2[C@@H](C1)N(C(=O)c1cccs1)CC[C@H]2OC`?
**A.** Percent Effect [1]: 0.503%; Percent Effect [2]: 3.28%

**Q.** `CCN1CCn2nc(CCC(=O)N3CCCC3)cc2C1` was tested. Which Percent Effect [1] did it give?
**A.** -0.386%

**Q.** And the Percent Effect [2]?
**A.** -5.54%

**Q.** With `CN(C(=O)NCc1ccncc1)C1CCN(c2ccccc2)C1=O` (configuration not stated) as the compound, how does the Percent Effect [1] read?
**A.** -3.08%

**Q.** What about the Percent Effect [2] of the same compound?
**A.** -7.78%

**Q.** How did the Percent Effect [1] turn out when `O=C(NCC1(N2CCOCC2)CCSC1)Nc1ccc(F)cc1` (configuration not stated) was run?
**A.** 2%

**Q.** And the Percent Effect [2]?
**A.** -8.73%

**Q.** Which Percent Effect [1] does the source give for `Cc1cnn(CC2CCCN2C(=O)c2cn(-c3ccccc3)nc2C)c1` (configuration not stated) here?
**A.** 4.47%

**Q.** And the Percent Effect [2]?
**A.** 14.6%

**Q.** Which results are given for `CN(C(=O)Cc1ccc2c(c1)OCCO2)C1CCCC1`?
**A.** Percent Effect [1]: -2.52%; Percent Effect [2]: 0.101%

**Q.** With `Cc1ccccc1S(=O)(=O)N1CCCCC1c1ccn[nH]1` (configuration not stated) as the compound, how does the Percent Effect [1] read?
**A.** 0.632%

**Q.** And the Percent Effect [2]?
**A.** 35.1%

**Q.** Which Percent Effect [1] does the source give for `CCS(=O)(=O)CCNC(=O)c1ccc(-c2ccc(C)cc2)cc1F` here?
**A.** 7.76%

**Q.** And the Percent Effect [2]?
**A.** -42.5%

**Q.** Which Percent Effect [1] does the source give for `CSCC(CCO)NC(=O)Nc1cccc(Br)c1` (configuration not stated) here?
**A.** 8.05%

**Q.** What about the Percent Effect [2] of the same compound?
**A.** -15.3%

**Q.** What does the source list for `O=C(c1ccco1)N1CCCC1C1CCN(Cc2ccccc2)CC1` (configuration not stated)?
**A.** Percent Effect [1]: 4.64%; Percent Effect [2]: -11.3%

**Q.** Which Percent Effect [1] does the source give for `CCCS(=O)(=O)N1CCC2(CC1)CN(c1ccccn1)CCO2` here?
**A.** 2.47%

**Q.** And the Percent Effect [2]?
**A.** -46.8%

**Q.** Which Percent Effect [1] does the source give for `CC(C)N1CCC(CNCc2c[nH]nc2C(C)(C)C)C1` (configuration not stated) here?
**A.** 7.32%

**Q.** And the Percent Effect [2]?
**A.** 11.2%

**Q.** What does the source list for `O=C(C1CCN(c2snc3ccccc23)CC1)N1CCCCCC1`?
**A.** Percent Effect [1]: 3.13%; Percent Effect [2]: -32.4%

**Q.** Which results are given for `CC(NCc1ccncc1)c1cc(F)ccc1N1CCN(C)CC1` (configuration not stated)?
**A.** Percent Effect [1]: 0.183%; Percent Effect [2]: -4.73%

**Q.** How did the Percent Effect [1] turn out when `O=C(Cn1ccc2sccc2c1=O)NCc1ccc2c(c1)OCO2` was run?
**A.** 0.0437%

**Q.** And the Percent Effect [2]?
**A.** -8.21%

**Q.** For `c1ccc(CCNC2CCc3ncnn3C2)nc1` (configuration not stated), which Percent Effect [1] is on record?
**A.** 5.83%

**Q.** What about the Percent Effect [2] of the same compound?
**A.** -16.7%

**Q.** Which results are given for `CCc1nc(CN2CCCC(NCc3ccc(C(N)=O)cc3)C2)no1` (configuration not stated)?
**A.** Percent Effect [1]: -2.68%; Percent Effect [2]: -8.49%

**Q.** Which results are given for `Cc1nc(C2CCN(C(=O)c3cccnc3)CC2)c2sccn12`?
**A.** Percent Effect [1]: 2.04%; Percent Effect [2]: -14.1%

**Q.** With `Cc1nccc([C@H]2C[C@@H]3CCN(S(=O)(=O)N(C)C)C[C@H]3O2)n1` as the compound, how does the Percent Effect [1] read?
**A.** 1.71%

**Q.** What about the Percent Effect [2] of the same compound?
**A.** 6.66%

**Q.** `COc1ccc(-c2nnc(SC(C)C(=O)NC3CC3)[nH]2)c(OC)c1` (configuration not stated) was tested. Which Percent Effect [1] did it give?
**A.** 2.19%

**Q.** What about the Percent Effect [2] of the same compound?
**A.** 7.63%

**Q.** With `N#Cc1ccccc1OCCN1CCCCC1Cn1cncn1` (configuration not stated) as the compound, how does the Percent Effect [1] read?
**A.** 3.26%

**Q.** And the Percent Effect [2]?
**A.** 5.17%

**Q.** `N#Cc1ccc(C(=O)N2CCC3(CC2)C(=O)Nc2ccccc23)cn1` was tested. Which Percent Effect [1] did it give?
**A.** 6.62%

**Q.** What about the Percent Effect [2] of the same compound?
**A.** 1.52%

**Q.** For `CC(C)NC(=O)N1CCc2nc(C(=O)NCc3ccccc3)sc2CC1`, which Percent Effect [1] is on record?
**A.** 0.168%

**Q.** And the Percent Effect [2]?
**A.** 4.49%

**Q.** With `Cc1cnn(CCNCc2ccccc2Oc2cccnc2)c1` as the compound, how does the Percent Effect [1] read?
**A.** 10.1%

**Q.** And the Percent Effect [2]?
**A.** -15.5%

**Q.** How did the Percent Effect [1] turn out when `CCn1nc(CNC(=O)C2CC(=O)N(C3CCCC3)C2)c2ccccc21` (configuration not stated) was run?
**A.** 2.02%

**Q.** What about the Percent Effect [2] of the same compound?
**A.** -13.1%

**Q.** `Cn1cc(-c2cnc(N3CCOCC3)nc2)cc1C(=O)N1CCOCC1` was tested. Which Percent Effect [1] did it give?
**A.** -3.52%

**Q.** And the Percent Effect [2]?
**A.** -3.46%

**Q.** What does the source list for `Cc1cc(NC(=O)CN2CCn3c(nnc3C(C)C)C2)no1`?
**A.** Percent Effect [1]: -3.23%; Percent Effect [2]: -39.9%

**Q.** With `CCCn1ccc(C(=O)N2CCOC(c3nc(-c4cccs4)no3)C2)n1` (configuration not stated) as the compound, how does the Percent Effect [1] read?
**A.** 0.28%

**Q.** What about the Percent Effect [2] of the same compound?
**A.** -0.831%

**Q.** With `CCCN1CCCn2nc(CNS(=O)(=O)c3ccc(C)cc3)cc2C1` as the compound, how does the Percent Effect [1] read?
**A.** -1.38%

**Q.** What about the Percent Effect [2] of the same compound?
**A.** 6.63%

**Q.** Which results are given for `Cc1nc(C)n(CC2CCCCN2CC(=O)Nc2cccnc2)n1` (configuration not stated)?
**A.** Percent Effect [1]: -1.56%; Percent Effect [2]: 7.21%

**Q.** For `O=C(NCCS(=O)(=O)N1CCc2ccccc21)c1c(O)cc(F)cc1F`, which Percent Effect [1] is on record?
**A.** -2.88%

**Q.** And the Percent Effect [2]?
**A.** 23%

**Q.** With `Cn1cnc2c1CCN(Cc1csc(-c3ccsc3)n1)C2` as the compound, how does the Percent Effect [1] read?
**A.** 3.77%

**Q.** And the Percent Effect [2]?
**A.** -95.3%

**Q.** Which results are given for `CS(=O)(=O)c1ccc(OCCNCc2ccc(F)cc2F)cc1`?
**A.** Percent Effect [1]: 4.17%; Percent Effect [2]: -84.6%

**Q.** What does the source list for `CC1(C)CC(N2Cc3nc(N4CCOCC4)ncc3C2=O)CC(C)(C)N1`?
**A.** Percent Effect [1]: -4.82%; Percent Effect [2]: -59.4%

**Q.** What does the source list for `CCc1ncc2c(n1)CN(Cc1nc(-c3ccsc3)no1)CC2`?
**A.** Percent Effect [1]: -0.759%; Percent Effect [2]: 13.8%

**Q.** `Cc1cnn(CCNCC(=O)NCCOc2ccccc2)c1` was tested. Which Percent Effect [1] did it give?
**A.** -2.67%

**Q.** What about the Percent Effect [2] of the same compound?
**A.** 18.2%

**Q.** Which Percent Effect [1] does the source give for `Cc1nccc(C(=O)N2CCCN(Cc3cnn(C(C)C)c3)CC2)n1` here?
**A.** -2.77%

**Q.** And the Percent Effect [2]?
**A.** -13.2%

**Q.** Which results are given for `Cc1nccn1C1CCCN(C(=O)c2cc(O)nc3ccccc23)C1` (configuration not stated)?
**A.** Percent Effect [1]: 1.77%; Percent Effect [2]: 5.42%

**Q.** Which results are given for `Cn1ccc(C(=O)NCc2cccc(NC(=O)C3CCC3)c2)cc1=O`?
**A.** Percent Effect [1]: -0.879%; Percent Effect [2]: -48%

**Q.** How did the Percent Effect [1] turn out when `Cn1ccnc1-c1cccc(NC(=O)NCCN2CCOCC2)c1` was run?
**A.** 4.54%

**Q.** What about the Percent Effect [2] of the same compound?
**A.** -60.9%

**Q.** What does the source list for `COc1ccccc1CC1CCCN(CC(=O)N2CCOCC2)C1` (configuration not stated)?
**A.** Percent Effect [1]: -1.41%; Percent Effect [2]: 16.7%
